Reference: the supplement of paper PMC11732987, “Enantioselective OTUD7B fragment discovery through chemoproteomics screening and high-throughput optimisation” (Communications Chemistry, 2025)

How the values were obtained:
Test in all cases: log2 ratio of Biotin-Ahx-Ub-VS probe labelling (fragment/DMSO); higher = less target engagement (more negative = stronger competition), active = hit call of the paper (q ≤ 0.05, log2 ratio ≤ -1)
Settings in all cases: compound concentration: 200 uM; treatment time: 3 h
[1] = target: USP34 (UniProt Q70CQ2)
USP34, sequence (Q70CQ2 whole entry, the tested form may be a part): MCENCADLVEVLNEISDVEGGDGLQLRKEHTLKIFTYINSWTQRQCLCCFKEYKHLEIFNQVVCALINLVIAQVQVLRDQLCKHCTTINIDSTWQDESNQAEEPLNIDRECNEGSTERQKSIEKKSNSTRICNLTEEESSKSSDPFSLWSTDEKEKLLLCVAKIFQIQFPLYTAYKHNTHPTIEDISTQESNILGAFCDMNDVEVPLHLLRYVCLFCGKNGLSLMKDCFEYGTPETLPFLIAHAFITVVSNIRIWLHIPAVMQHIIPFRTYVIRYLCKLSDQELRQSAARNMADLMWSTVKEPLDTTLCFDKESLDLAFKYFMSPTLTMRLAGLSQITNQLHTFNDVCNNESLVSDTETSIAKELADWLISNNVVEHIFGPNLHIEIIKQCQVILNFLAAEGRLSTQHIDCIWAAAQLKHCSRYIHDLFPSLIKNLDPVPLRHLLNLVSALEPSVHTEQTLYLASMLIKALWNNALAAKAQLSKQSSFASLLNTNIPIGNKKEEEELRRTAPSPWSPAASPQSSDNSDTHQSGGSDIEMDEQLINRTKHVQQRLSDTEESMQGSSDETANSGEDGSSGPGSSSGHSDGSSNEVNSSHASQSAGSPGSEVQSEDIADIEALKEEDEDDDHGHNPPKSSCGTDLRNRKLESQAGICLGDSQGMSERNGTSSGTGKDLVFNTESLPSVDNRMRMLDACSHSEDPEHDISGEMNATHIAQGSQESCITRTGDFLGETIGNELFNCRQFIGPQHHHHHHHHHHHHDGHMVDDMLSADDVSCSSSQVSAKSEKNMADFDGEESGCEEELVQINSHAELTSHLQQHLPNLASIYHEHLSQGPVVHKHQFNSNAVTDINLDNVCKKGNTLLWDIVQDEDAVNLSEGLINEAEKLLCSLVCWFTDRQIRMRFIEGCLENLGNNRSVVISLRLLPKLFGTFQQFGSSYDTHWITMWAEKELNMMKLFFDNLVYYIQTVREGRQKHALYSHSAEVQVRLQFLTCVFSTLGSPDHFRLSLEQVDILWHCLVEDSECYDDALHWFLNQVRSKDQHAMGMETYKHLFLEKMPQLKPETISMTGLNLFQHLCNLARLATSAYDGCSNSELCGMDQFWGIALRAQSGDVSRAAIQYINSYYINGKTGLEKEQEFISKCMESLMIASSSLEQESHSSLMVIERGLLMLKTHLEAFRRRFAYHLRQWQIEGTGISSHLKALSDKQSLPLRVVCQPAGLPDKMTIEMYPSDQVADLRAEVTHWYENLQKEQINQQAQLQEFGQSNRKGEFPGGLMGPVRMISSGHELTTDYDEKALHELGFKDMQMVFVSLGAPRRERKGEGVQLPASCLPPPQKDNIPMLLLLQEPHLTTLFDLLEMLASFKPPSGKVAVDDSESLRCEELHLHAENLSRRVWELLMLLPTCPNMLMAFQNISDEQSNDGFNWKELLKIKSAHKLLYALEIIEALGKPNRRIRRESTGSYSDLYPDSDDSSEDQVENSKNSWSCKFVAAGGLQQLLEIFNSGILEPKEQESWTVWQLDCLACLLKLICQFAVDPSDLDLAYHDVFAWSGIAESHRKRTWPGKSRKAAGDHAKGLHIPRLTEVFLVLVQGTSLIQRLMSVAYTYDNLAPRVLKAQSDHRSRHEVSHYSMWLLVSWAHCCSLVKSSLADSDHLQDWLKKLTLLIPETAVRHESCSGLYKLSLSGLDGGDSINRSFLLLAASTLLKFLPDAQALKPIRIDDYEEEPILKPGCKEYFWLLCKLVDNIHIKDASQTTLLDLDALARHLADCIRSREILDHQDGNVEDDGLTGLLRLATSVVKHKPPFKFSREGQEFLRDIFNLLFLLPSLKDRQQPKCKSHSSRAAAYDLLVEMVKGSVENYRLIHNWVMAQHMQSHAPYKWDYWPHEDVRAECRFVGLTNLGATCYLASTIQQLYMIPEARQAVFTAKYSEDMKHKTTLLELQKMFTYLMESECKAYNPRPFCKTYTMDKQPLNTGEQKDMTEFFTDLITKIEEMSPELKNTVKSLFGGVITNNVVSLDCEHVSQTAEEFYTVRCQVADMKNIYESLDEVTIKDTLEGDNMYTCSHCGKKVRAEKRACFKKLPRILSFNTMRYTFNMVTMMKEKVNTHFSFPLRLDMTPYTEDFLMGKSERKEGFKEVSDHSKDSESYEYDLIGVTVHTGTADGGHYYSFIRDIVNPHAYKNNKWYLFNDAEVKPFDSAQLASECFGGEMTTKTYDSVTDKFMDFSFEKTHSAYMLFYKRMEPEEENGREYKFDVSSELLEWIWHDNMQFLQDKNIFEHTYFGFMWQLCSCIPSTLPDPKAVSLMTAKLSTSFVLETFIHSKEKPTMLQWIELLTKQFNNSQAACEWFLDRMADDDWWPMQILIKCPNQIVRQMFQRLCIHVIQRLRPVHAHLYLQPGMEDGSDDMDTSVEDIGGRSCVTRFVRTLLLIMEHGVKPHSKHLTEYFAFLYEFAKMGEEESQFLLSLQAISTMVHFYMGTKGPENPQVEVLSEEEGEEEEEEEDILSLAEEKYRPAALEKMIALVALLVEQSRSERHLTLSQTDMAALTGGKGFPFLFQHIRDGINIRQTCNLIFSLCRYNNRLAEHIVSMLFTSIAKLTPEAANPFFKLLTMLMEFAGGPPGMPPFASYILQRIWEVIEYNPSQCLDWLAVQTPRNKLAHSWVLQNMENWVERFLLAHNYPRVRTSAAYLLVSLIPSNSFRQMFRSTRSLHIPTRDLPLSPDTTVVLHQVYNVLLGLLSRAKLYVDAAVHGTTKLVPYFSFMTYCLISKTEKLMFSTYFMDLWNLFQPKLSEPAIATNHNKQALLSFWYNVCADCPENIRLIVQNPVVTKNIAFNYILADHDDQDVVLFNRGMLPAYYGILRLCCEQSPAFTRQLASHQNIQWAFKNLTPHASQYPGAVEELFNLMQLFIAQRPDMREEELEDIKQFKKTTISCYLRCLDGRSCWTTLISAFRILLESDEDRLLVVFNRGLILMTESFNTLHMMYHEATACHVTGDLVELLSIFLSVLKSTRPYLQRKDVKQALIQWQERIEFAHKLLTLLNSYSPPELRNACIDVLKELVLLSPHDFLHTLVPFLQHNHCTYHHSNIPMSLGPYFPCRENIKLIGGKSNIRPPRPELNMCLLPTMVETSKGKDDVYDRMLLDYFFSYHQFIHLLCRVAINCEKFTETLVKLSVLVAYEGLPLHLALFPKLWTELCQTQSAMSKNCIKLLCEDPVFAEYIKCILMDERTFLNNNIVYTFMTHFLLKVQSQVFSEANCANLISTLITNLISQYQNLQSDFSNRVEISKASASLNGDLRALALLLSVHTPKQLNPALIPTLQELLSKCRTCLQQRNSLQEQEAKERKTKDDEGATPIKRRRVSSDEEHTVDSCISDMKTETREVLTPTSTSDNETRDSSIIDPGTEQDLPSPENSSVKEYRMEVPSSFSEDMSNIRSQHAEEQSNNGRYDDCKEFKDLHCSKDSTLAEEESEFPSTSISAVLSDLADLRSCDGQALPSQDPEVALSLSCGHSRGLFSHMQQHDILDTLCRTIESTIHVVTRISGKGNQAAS
Method in brief: (§1)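 Each value is an average log2 ratio of fragment to vehicle, tested by unpaired t-test. The underlying Spectronaut label-free quantities were global-median-normalised, and only proteins with ≥2 unique peptides were included. Triplicate HEK293T lysate samples (495 µg) were exposed to fragment at 200 µM or vehicle for 3 h, then to Biotin-Ahx-Ub-VS at 0.5 µM final for 1 h, before NeutrAvidin enrichment of labelled DUBs, LysC and trypsin digestion, and diaPASEF LC-MS/MS.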

[2] = target: T1, USP36 (UniProt Q9P275)
T1 sequence (whole entry): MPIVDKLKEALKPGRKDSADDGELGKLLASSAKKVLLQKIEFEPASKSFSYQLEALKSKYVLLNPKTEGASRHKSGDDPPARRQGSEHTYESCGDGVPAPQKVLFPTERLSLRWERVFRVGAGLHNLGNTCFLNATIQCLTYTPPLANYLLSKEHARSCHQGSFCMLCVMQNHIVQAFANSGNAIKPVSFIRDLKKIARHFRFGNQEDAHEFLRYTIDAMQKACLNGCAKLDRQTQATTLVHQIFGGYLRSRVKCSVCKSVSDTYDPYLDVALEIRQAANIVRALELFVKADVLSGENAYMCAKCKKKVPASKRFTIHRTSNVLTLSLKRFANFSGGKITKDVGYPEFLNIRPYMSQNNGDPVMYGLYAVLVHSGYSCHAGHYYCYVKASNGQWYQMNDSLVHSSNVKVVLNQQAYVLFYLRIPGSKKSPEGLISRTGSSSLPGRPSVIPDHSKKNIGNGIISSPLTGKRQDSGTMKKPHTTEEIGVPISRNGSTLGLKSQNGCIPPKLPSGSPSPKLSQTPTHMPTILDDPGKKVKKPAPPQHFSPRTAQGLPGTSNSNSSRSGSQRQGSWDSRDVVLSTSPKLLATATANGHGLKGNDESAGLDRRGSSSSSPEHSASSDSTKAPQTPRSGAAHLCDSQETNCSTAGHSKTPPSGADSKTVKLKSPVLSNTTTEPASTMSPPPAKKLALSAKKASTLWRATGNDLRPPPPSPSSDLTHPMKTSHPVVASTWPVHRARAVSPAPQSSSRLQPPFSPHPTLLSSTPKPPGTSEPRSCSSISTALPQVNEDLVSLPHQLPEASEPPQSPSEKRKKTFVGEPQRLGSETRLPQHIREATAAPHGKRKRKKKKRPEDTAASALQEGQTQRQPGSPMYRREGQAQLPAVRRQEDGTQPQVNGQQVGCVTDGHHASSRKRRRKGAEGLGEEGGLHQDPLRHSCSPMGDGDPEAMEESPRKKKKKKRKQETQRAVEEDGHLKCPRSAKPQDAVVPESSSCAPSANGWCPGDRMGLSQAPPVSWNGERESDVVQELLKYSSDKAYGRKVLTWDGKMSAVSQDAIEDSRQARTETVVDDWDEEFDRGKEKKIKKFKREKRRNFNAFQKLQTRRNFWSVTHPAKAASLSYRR
Method in brief: as §1

[3] = target: T2, USP38 (UniProt Q8NB14)
T2 sequence (whole entry): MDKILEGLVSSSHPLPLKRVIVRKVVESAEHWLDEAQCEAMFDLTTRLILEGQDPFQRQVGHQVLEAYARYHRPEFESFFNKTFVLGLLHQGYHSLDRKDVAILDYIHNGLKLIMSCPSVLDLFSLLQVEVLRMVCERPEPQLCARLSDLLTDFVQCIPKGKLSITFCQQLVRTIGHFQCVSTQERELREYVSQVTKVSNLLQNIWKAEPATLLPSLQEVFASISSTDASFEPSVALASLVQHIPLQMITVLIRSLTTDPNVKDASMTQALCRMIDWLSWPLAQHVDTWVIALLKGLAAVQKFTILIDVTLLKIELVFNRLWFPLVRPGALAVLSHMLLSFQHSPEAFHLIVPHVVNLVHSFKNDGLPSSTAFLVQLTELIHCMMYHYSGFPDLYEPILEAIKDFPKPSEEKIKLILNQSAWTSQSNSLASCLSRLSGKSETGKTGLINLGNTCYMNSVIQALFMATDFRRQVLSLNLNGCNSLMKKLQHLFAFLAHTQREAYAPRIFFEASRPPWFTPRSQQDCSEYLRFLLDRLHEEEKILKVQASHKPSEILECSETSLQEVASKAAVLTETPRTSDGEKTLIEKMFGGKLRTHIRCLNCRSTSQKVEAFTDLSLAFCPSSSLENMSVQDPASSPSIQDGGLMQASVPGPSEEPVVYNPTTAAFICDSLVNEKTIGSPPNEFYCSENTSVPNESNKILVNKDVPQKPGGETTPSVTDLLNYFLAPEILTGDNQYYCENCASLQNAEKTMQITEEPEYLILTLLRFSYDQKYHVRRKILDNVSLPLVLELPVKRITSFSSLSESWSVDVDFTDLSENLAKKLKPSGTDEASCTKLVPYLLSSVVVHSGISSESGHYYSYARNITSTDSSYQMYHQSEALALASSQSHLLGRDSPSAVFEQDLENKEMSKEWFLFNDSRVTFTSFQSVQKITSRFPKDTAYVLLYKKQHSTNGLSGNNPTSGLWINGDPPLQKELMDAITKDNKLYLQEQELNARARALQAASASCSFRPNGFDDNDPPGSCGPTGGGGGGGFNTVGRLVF
Method in brief: as §1

[4] = target: T3, USP39 (UniProt Q53GS9)
T3 sequence (whole entry): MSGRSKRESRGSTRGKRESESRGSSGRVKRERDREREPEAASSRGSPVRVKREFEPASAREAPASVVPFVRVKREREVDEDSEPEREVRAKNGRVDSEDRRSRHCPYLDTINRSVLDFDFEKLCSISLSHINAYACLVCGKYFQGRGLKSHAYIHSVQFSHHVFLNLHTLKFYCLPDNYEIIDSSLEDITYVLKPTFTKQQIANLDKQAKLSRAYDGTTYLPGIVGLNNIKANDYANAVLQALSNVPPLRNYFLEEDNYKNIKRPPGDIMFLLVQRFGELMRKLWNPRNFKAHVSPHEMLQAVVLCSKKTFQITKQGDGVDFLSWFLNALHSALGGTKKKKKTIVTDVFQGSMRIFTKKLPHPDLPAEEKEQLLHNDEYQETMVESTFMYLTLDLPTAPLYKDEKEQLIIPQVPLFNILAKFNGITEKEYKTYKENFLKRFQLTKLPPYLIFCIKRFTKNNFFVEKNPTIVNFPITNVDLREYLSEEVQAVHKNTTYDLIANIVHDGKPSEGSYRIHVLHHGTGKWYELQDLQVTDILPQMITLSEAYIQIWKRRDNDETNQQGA
Method in brief: as §1

[5] = target: T4, USP4 (UniProt Q13107)
T4 sequence (whole entry): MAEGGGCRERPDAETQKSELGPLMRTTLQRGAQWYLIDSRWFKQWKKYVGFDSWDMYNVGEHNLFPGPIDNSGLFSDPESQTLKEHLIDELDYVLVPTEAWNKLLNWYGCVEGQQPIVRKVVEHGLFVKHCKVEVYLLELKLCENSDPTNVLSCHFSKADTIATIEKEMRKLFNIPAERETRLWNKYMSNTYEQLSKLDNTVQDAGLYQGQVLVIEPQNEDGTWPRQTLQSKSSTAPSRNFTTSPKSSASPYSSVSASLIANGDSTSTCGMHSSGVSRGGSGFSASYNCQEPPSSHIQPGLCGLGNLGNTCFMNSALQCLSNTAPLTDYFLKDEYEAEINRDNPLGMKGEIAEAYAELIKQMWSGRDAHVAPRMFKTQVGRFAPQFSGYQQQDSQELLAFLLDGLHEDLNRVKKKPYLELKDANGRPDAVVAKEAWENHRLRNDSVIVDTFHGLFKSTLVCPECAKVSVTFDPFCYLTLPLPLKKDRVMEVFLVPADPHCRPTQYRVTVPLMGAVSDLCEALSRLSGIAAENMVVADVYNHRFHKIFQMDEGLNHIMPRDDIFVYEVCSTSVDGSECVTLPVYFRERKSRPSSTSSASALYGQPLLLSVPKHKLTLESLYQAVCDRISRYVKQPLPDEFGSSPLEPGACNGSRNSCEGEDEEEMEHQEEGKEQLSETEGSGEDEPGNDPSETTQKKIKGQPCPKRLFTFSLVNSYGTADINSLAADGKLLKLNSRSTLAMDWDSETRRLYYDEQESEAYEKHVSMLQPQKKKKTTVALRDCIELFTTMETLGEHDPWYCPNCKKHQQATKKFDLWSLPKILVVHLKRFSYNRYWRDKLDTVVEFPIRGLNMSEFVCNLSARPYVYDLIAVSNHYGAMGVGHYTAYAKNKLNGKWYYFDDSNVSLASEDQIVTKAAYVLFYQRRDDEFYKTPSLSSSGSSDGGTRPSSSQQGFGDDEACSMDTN
Method in brief: as §1

Measured: log2 ratio of Biotin-Ahx-Ub-VS probe labelling

COc1ccc(CN(C)C(=O)CCl)cc1
inactive: [1] -0.0886 | [2] 0.0384 | [3] 0.0505 | [4] 0.298 | [5] -0.016
